sEH inh = soluble epoxide hydrolase inhibitors, primary screen, biochemical, human sEH; Bifunctional epoxide hydrolase 2 (Homo sapiens), P34913; recombinant human sEH enzymatic activity assay; inhibition, % at 2 µM; actives 0.34% (n = 91,000); AID 707, 2007; in the data active = inhibition above about 80%
sEH act = soluble epoxide hydrolase activators, primary screen, biochemical, human sEH | Bifunctional epoxide hydrolase 2 (Homo sapiens), P34913 | purified human sEH enzymatic activity, activator screen | activation, % at 2 µM | actives 0.04% (n = 91,000) | AID 717, 2007; in the data active = activation above about 37%
CYP2C19 inh = blockers of cytochrome P450 2C19 activity – biochemical, luminescence, ADME assay, primary screen; P33261; CYP2C19 Supersomes, luciferin-H EGE luminescence, 30 min; inhibition, % at 5 µM; actives 21% (n = 96,000);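 active = CYP2C19 inhibition above a set limit at 5 µM in the primary screen, cut at about 50% in these data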
CYP2C19 act = human CYP2C19 activators, primary screen, biochemical, luminescence. Cytochrome P450 2C19 (Homo sapiens), P33261. activation factor at 5 µM. 96,000 tested, under 10 active. AID 1025, 2008. recombinant CYP2C19, luciferin-H EGE luminescence; active compounds read high; 0 = fully inhibited enzyme, 1 = untreated enzyme;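 active = activation factor of at least 2 at 5 µM in the primary screen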
CYP2C9 inhib = blockers of cytochrome P450 2C9 activity – biochemical, luminescence, ADME assay, primary screen; CYP2C9 Supersomes, luciferin-H conversion; actives 20% (n = 96,000); inhibition, % at 5 µM; AID 777, 2007;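 active = blocking of liver enzyme CYP2C9 beyond about 50% at 5 µM, limit read from the data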
Target sequence (P11712 whole entry, looked up): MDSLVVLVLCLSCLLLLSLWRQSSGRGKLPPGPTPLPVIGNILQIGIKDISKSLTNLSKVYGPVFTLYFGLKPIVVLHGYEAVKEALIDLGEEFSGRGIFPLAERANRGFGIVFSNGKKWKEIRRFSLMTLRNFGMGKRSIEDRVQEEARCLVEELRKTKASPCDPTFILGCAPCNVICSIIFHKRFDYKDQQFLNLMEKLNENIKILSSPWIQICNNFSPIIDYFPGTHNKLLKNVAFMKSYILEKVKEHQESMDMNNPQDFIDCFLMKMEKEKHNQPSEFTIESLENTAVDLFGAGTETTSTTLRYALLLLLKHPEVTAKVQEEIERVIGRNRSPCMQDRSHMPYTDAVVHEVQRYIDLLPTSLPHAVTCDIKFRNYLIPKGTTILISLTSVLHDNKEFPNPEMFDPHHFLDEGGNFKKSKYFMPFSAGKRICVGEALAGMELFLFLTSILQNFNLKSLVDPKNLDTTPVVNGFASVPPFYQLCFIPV
CYP2C9 act = human CYP2C9 activators, primary screen, biochemical, luminescence; actives 1.4% (n = 96,000); recombinant CYP2C9, luciferin-H conversion; active compounds read high; factor 1 = untreated enzyme, 0 = blocked; AID 1024, 2008; activation factor at 5 µM;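 active = activation factor of 2 or more for CYP2C9 at a 5 µM dose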
Hits are given with their value; – = inactive; · = no result given. The list is not random: actives were taken first. Their share in the collection is about 27%.

SMILES | sEH inh | sEH act | CYP2C19 inh | CYP2C19 act | CYP2C9 inhib | CYP2C9 act
Fc1ccc(CSc2nncn2NCc2ccccc2)cc1 | – | – | · | · | · | ·
CSc1cccc(NC(=O)C(C)NS(=O)(=O)c2ccc(F)cc2)c1 (stereo not given) | – | – | 61.8 | – | – | –
COc1cc(CNc2ccc(C)c(C)c2)cc(OC)c1OC | · | · | 91 | – | 58 | –
COc1cccc(C2=NC(C)(C)NC(c3ccccc3O)C2)c1 (stereo not given) | – | – | – | – | – | –
COc1ccc(-c2n[nH]c(C)c2-c2ccc(Cl)cc2)c(O)c1OC | – | – | – | – | – | –
COc1ccc(-c2nc(SC)n(C)c(=O)c2C#N)cc1OC | · | · | – | – | 95 | –
Cc1cc(Cl)cc(Br)c1OCCCCn1cncn1 | – | – | 97.8 | – | 73.1 | –
CCCc1ccc(OCC(O)CN2CCN(c3ccccc3)CC2)cc1 (stereo not given) | – | – | 73 | – | – | –
Cc1ccc(C(=O)N/C(=C\c2cccs2)C(=O)NCCc2c[nH]c3ccccc23)cc1C | – | – | – | – | – | –
COc1ccc(N/C(=C(/C(Cl)=C(Cl)Cl)[N+](=O)[O-])n2nnc3ccccc32)cc1 | – | – | – | – | 55 | –
COc1ccc(CNC(=O)CSc2ncn[nH]2)cc1 | – | – | 64.9 | – | – | –
Cc1c(C(=O)NCc2ccccc2)oc2ccc(S(=O)(=O)N3CCCC3)cc12 | – | – | – | – | – | –
O=C(COc1ccc(F)c(Cl)c1)c1ccc[nH]1 | – | – | 74.3 | – | – | –
CCOC(=O)N1CCN(C(=O)CN(c2ccc3c(c2)OCO3)S(C)(=O)=O)CC1 | – | – | – | – | – | –
COc1ccc(Cn2nnnc2CN2CCc3ccccc3C2)cc1 | – | – | 88 | – | 64 | –
O=C(NC1(C(F)(F)F)NC(=O)N(Cc2cccnc2)C1=O)c1ccc(F)cc1 (stereo not given) | – | – | – | – | – | –
CCN(Cc1cc2ccccc2[nH]c1=O)S(=O)(=O)c1ccccc1 | – | – | 81.2 | – | 59.4 | –
CCOC(=O)C1=C(CNCc2ccc(C)cc2)NC(=O)NC1c1ccc(OC)cc1 (stereo not given) | – | – | – | – | – | –
CCCOC(=O)c1ccc(NC(=O)c2cn(CC)c3nc(C)ccc3c2=O)cc1 | – | – | – | – | – | –
Cc1cnc(C(=O)Nc2ccc3c(c2)CCC3)cn1 | – | – | – | – | – | –
COc1cccc(CNC(=O)C2(C)Oc3ccccc3NC2=O)c1 (stereo not given) | – | – | 72 | – | 92 | –
CCC(C)NS(=O)(=O)c1ccc(OCC(=O)N2CCCC2)cc1 (stereo not given) | – | – | · | · | · | ·
CCCC(=O)Oc1ccccc1C1SCc2cc(C)c(C)cc2CS1 | – | – | – | – | – | –
C=CCOC(=O)C1=C(C)NC(SC)=C(C#N)C1c1ccc(OCC)cc1 (stereo not given) | · | · | 86 | – | 93 | –
O=C(CSc1nnc(CNc2ccccc2)o1)N1CCCc2ccccc21 | – | – | – | – | – | –
SMILES | sEH inh | sEH act | CYP2C19 inh | CYP2C19 act | CYP2C9 inhib | CYP2C9 act
COc1ccc(CCn2c(C)cc(C(=O)CSc3nnnn3-c3ccccc3)c2C)cc1OC | – | – | – | – | – | 2.1
O=C(COC(=O)C1=COCCO1)Nc1ccc(Oc2ccccc2)cc1 | – | – | 82 | – | 90 | –
Cc1cc(C(C)(C)C)oc1C(=O)N(CC(=O)NC1CCCC1)Cc1ccc(F)cc1 | – | – | – | – | – | –
CCOC(=O)c1cccc(NC(=O)C2CCCN(S(=O)(=O)c3c(C)nn(C)c3C)C2)c1 (stereo not given) | · | · | 83 | – | 93 | –
CCOc1ccc(NC2c3ccccc3C(=O)N2Cc2ccco2)cc1 (stereo not given) | – | – | – | – | 74 | –
COc1cc(C)nc(OCCNC(=O)COc2ccc(Cl)cc2Cl)n1 | – | – | 73 | – | 63 | –
O=C(CCC1COc2ccccc2O1)NCc1ccccc1 (stereo not given) | – | – | 59 | – | – | –
Clc1ccccc1OCc1nc(-c2ccccn2)no1 | – | – | 85 | – | – | –
COc1cccc(C(=O)CSc2nc3ccccc3n2CC(=O)N(C(C)C)C(C)C)c1 | – | – | · | · | · | ·
O=C(CSc1nc(-c2ccco2)cc(C(F)(F)F)n1)Nc1ccc(C(=O)N2CCCCC2)cc1 | – | – | 55 | – | 85 | –
Cc1cccc(-c2noc(CCC(=O)NCC3CCCO3)n2)c1 (stereo not given) | – | – | 60 | – | – | –
CC(C)(C)C1CCC(=NNS(=O)(=O)c2ccc(Br)cc2)CC1 (stereo not given) | – | – | · | · | · | ·
Cc1ccc2c(c1C)NC(C)CC2C (stereo not given) | – | – | – | – | – | –
CCOC(=O)c1c(N)sc(C(O)(C(F)(F)F)C(F)(F)F)c1-c1ccc(Cl)cc1 | – | – | 62.5 | – | 86.3 | –
O=C(Nc1nnc(C2CC2)s1)C1Cc2ccccc2CN1S(=O)(=O)c1cccs1 (stereo not given) | – | – | 100.0 | – | 67.4 | –
CCOC(=O)C1CCN(C(=O)CN(C)S(=O)(=O)c2cc(C)ccc2OC)CC1 | – | – | – | – | 54 | –
O=C(Nc1sc2c(c1C(=O)NCc1cccnc1)CCCC2)c1ccco1 | – | – | 78 | – | 95 | –
Cc1cc(N2CCOCC2)n2nc(C)c(-c3ccccc3)c2n1 | – | – | – | – | – | –
S=C(NCCSCc1ccc(Cl)c(Cl)c1)Nc1ccccc1 | – | – | · | · | · | ·
CCOC(=O)N1CCC(NC(=O)Cc2ccc(-n3c(=O)[nH]c4ccccc4c3=O)cc2)CC1 | – | – | · | · | · | ·
O=C(CSc1nnc(-c2ccc(S(=O)(=O)N3CCCC3)cc2)o1)NCc1ccccc1 | – | – | · | · | · | ·
Cn1c(Cc2cccc3ccccc23)nnc1SCC(=O)N1CCN(c2ccccc2)CC1 | – | – | – | – | – | –
CC(=O)OC1COC(n2ccc3ccccc32)C(OC(C)=O)C1OC(C)=O (stereo not given) | – | – | 67.1 | – | – | –
O=C(Cc1ccccc1)NCC1CCCO1 (stereo not given) | – | – | – | – | – | –
CN(C)C(/C=C/Nc1ccc(C#N)cc1)=C(C#N)C#N | – | – | 57.7 | – | – | –
SMILES | sEH inh | sEH act | CYP2C19 inh | CYP2C19 act | CYP2C9 inhib | CYP2C9 act
CC(C)C(NC(=O)c1ccccc1)c1nnc(SCC(=O)Nc2nccs2)n1C (stereo not given) | – | – | – | – | – | –
O=C(Nc1cccc(Cl)c1)ON=C1c2ccccc2-c2ccccc21 | – | – | – | – | 63 | –
Cc1noc(C)c1COC(=O)c1cc2c(C)nn(-c3ccc(F)cc3)c2s1 | · | · | – | – | – | –
CCOC(=O)C1CCCN(Cc2ccccc2OCC)C1 (stereo not given) | – | – | – | – | – | –
O=C(NCc1ccco1)N1c2ccccc2Sc2ccccc21 | – | – | 50 | – | 58 | –
COc1nc(N(C)C)nc(N(OC)S(=O)(=O)c2ccccc2Cl)n1 | · | · | 89.5 | – | 72.4 | –
